Results as given in PubChem BioAssay AID1159580 (chemical genetic matrix, 2015).
The campaign covered roughly 5,500 compounds. About 2,000 (36%) were called active. Roughly 18% stayed inconclusive and do not appear here. Cut-off read from the data, not from the text of the source: active = normalized growth mostly below about 0.91 (no sharp cut-off); inconclusive = no clear call, values can overlap the other calls; inactive = mostly above about 0.92. This is one part of the list.

Experiment: chemical genetic growth profiling, strain panel (AID 1159580);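 note: tested at 20 µM; growth read once vehicle control cultures reached saturation at 30 °C; 1 = growth at the plate median or of vehicle wells; lower values mean less growth of the strain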
Details: growth OD

Measured: normalized growth

Cc1cc(O)cc(O)c1C(=O)O
inactive: S. cerevisiae deletion strains, locus YJR066W, strain TOR1, active compounds read low 1.01 | S. cerevisiae deletion strains, locus YJR075W, strain HOC1, active compounds read low 1.01 | S. cerevisiae deletion strains, locus YKL009W, strain mrt4, active compounds read low 0.964 | S. cerevisiae deletion strains, locus YKL068W, active compounds read low 0.992 | S. cerevisiae deletion strains, locus YKL085W, strain MDH1 (second series), active compounds read low 1 | S. cerevisiae deletion strains, locus YKL085W, strain MDH1, active compounds read low 1 | S. cerevisiae deletion strains, locus YKL160W, strain elf1, active compounds read low 0.994 | S. cerevisiae deletion strains, locus YKL190W, strain CNB1, active compounds read low 0.978 | S. cerevisiae deletion strains, locus YKR001C, strain vps1, active compounds read low 1.01 | S. cerevisiae deletion strains, locus YKR026C, strain gcn3, active compounds read low 1.02 | S. cerevisiae deletion strains, locus YKR091W, strain srl3, active compounds read low 1.01 | S. cerevisiae deletion strains, locus YLL001W, strain dnm1, active compounds read low 0.992 | S. cerevisiae deletion strains, locus YLL026W, active compounds read low 1.02 | S. cerevisiae deletion strains, locus YLL041C, strain sdh2, active compounds read low 1.03 | S. cerevisiae deletion strains, locus YLR027C, strain aat2, active compounds read low 1.03 | S. cerevisiae deletion strains, locus YLR039C, strain RIC1, active compounds read low 1.19 | S. cerevisiae deletion strains, locus YLR058C, strain SHM2, active compounds read low 1.02 | S. cerevisiae deletion strains, locus YLR102C, strain apc9, active compounds read low 1.01 | S. cerevisiae deletion strains, locus YLR113W, strain HOG1, active compounds read low 1.09 | S. cerevisiae deletion strains, locus YLR221C, strain rsa3, active compounds read low 1.04 | S. cerevisiae deletion strains, locus YLR258W, strain gsy2, active compounds read low 1.04 | S. cerevisiae deletion strains, locus YLR262C, strain YPT6 (second series), active compounds read low 1.04 | S. cerevisiae deletion strains, locus YLR268W, strain sec22, active compounds read low 1.04 | S. cerevisiae deletion strains, locus YLR320W, strain mms22, active compounds read low 1.03 | S. cerevisiae deletion strains, locus YLR330W, strain CHS5, active compounds read low 1.01 | S. cerevisiae deletion strains, locus YLR342W, strain FKS1 (second series), active compounds read low 1.02 | S. cerevisiae deletion strains, locus YLR342W, strain FKS1, active compounds read low 1.03 | S. cerevisiae deletion strains, locus YLR357W, strain rsc2, active compounds read low 1.01 | S. cerevisiae deletion strains, locus YLR370C, strain arc18, active compounds read low 1.01 | S. cerevisiae deletion strains, locus YLR371W, strain rom2, active compounds read low 0.987 | S. cerevisiae deletion strains, locus YLR384C, strain iki3, active compounds read low 1.03 | S. cerevisiae deletion strains, locus YLR418C, strain cdc73, active compounds read low 1.02 | S. cerevisiae deletion strains, locus YML016C, strain PPZ1, active compounds read low 1.01 | S. cerevisiae deletion strains, locus YML032C, strain rad52, active compounds read low 0.99 | S. cerevisiae deletion strains, locus YML120C, strain ndi1, active compounds read low 1.01 | S. cerevisiae deletion strains, locus YML124C, strain tub3, active compounds read low 0.989 | S. cerevisiae deletion strains, locus YMR058W, strain fet3, active compounds read low 1.03 | S. cerevisiae deletion strains, locus YMR078C, strain ctf18, active compounds read low 1 | S. cerevisiae deletion strains, locus YMR125W, strain sto1, active compounds read low 1 | S. cerevisiae deletion strains, locus YMR129W, active compounds read low 1 | S. cerevisiae deletion strains, locus YMR205C, strain PFK2, active compounds read low 1 | S. cerevisiae deletion strains, locus YMR223W, strain ubp8, active compounds read low 0.978 | S. cerevisiae deletion strains, locus YMR231W, strain pep5, active compounds read low 1.01 | S. cerevisiae deletion strains, locus YMR307W, strain GAS1, active compounds read low 1.19 | S. cerevisiae deletion strains, locus YNL067W, strain RPL9B, active compounds read low 0.991 | S. cerevisiae deletion strains, locus YNL071W, strain lat1, active compounds read low 1.01 | S. cerevisiae deletion strains, locus YNL153C, strain GIM3, active compounds read low 0.998 | S. cerevisiae deletion strains, locus YNL183C, strain NPR1, active compounds read low 1.01 | S. cerevisiae deletion strains, locus YNL209W, strain ssb2, active compounds read low 1 | S. cerevisiae deletion strains, locus YNL233W, strain BNI4, active compounds read low 1.04 | S. cerevisiae deletion strains, locus YNL248C, strain rpa49, active compounds read low 1.03 | S. cerevisiae deletion strains, locus YNL250W, strain rad50, active compounds read low 0.905 | S. cerevisiae deletion strains, locus YNL271C, strain bni1, active compounds read low 0.98 | S. cerevisiae deletion strains, locus YNL298W, strain CLA4, active compounds read low 1.01 | S. cerevisiae deletion strains, locus YNL307C, strain MCK1, active compounds read low 1 | S. cerevisiae deletion strains, locus YNL322C, strain KRE1 (second series), active compounds read low 1 | S. cerevisiae deletion strains, locus YNR049C, strain mso1, active compounds read low 1.02 | S. cerevisiae deletion strains, locus YNR052C, strain pop2, active compounds read low 1 | S. cerevisiae deletion strains, locus YOL012C, strain htz1 0.732 | S. cerevisiae deletion strains, locus YOL147C, strain pex11, active compounds read low 0.988 | S. cerevisiae deletion strains, locus YOR001W, strain rrp6, active compounds read low 1.02 | S. cerevisiae deletion strains, locus YOR061W, strain CKA2, active compounds read low 1.02 | S. cerevisiae deletion strains, locus YOR069W, strain VPS5, active compounds read low 1.01 | S. cerevisiae deletion strains, locus YOR070C, strain gyp1, active compounds read low 1.02 | S. cerevisiae deletion strains, locus YOR080W, strain dia2, active compounds read low 1.02 | S. cerevisiae deletion strains, locus YOR083W, strain WHI5, active compounds read low 0.989 | S. cerevisiae deletion strains, locus YOR106W, strain vam3, active compounds read low 0.98 | S. cerevisiae deletion strains, locus YOR136W, strain idh2, active compounds read low 0.991 | S. cerevisiae deletion strains, locus YOR144C, strain elg1, active compounds read low 0.996 | S. cerevisiae deletion strains, locus YOR184W, strain ser1, active compounds read low 1.09 | S. cerevisiae deletion strains, locus YOR231W, strain MKK1, active compounds read low 1.11 | S. cerevisiae deletion strains, locus YOR265W, strain rbl2, active compounds read low 1.01 | S. cerevisiae deletion strains, locus YOR270C, strain vph1, active compounds read low 1.07 | S. cerevisiae deletion strains, locus YOR290C, strain snf2, active compounds read low 1 | S. cerevisiae deletion strains, locus YOR316C, strain cot1, active compounds read low 0.977 | S. cerevisiae deletion strains, locus YPL051W, strain arl3, active compounds read low 0.986 | S. cerevisiae deletion strains, locus YPL055C, strain LGE1, active compounds read low 1.09 | S. cerevisiae deletion strains, locus YPL078C, strain atp4, active compounds read low 0.997 | S. cerevisiae deletion strains, locus YPL106C, strain sse1, active compounds read low 0.986 | S. cerevisiae deletion strains, locus YPL240C, strain hsp82, active compounds read low 1.01 | S. cerevisiae deletion strains, locus YPL241C, strain CIN2, active compounds read low 0.999 | S. cerevisiae deletion strains, locus YPL256C, strain CLN2, active compounds read low 1.09 | S. cerevisiae deletion strains, locus YPR119W, strain clb2, active compounds read low 0.981 | S. cerevisiae deletion strains, locus YPR141C, strain kar3, active compounds read low 0.973 | S. cerevisiae deletion strains, locus YPR163C, strain tif3, active compounds read low 1 | S. cerevisiae deletion strains, locus YPR167C, strain met16, active compounds read low 0.996 | S. cerevisiae deletion strains, strain wtn01, active compounds read low 1.02 | S. cerevisiae strains, strain wild type, active compounds read low 1.03
